# Measured values taken from article PMC8384837, “Expanding the binding specificity for RNA recognition by a PUF domain”.
# Changes are numbered by the printed parent chain.
# Columns and labels:
# Assay in all cases: yeast three-hybrid, YBZ-1, SC-Leu-His + 0.5 mM 3-AT, 4 days
# Conditions in all cases: tags: N-Gal4 AD-HA kept; label: inside an RPR1-promoter hybrid RNA with tandem MS2 sites; ssRNA
# PUM1 PUF domain R7-RTQ = PUM1 PUF domain R7-RTQ (Homo sapiens, UniProt Q14671 828-1176, S1079R;N1080T;E1083Q)
# In short: (§1)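 Matching RNA elements and Pumilio-1 PUF domain libraries, randomized at the three base-contacting residues of every repeat, were co-expressed from a centromeric plasmid in strain YBZ-1 (LexA–MS2 coat fusion, HIS3 reporter). The repeat regions were PCR-amplified and Illumina-sequenced from cells grown four days on SC-Leu (input) or SC-Leu-His + 0.5 mM 3-AT (selection). The interaction score is the log change in variant frequency from input to selection. It is computed in log2, with a pseudocount of 1 for absent variants.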
# PUM1 PUF domain R7-ISK = PUM1 PUF domain R7-ISK (Homo sapiens, UniProt Q14671 828-1176, S1079I;N1080S;E1083K)
# In short: as §1
# PUM1 PUF domain R5-LHS = PUM1 PUF domain R5-LHS (Homo sapiens, UniProt Q14671 828-1176, C1007L;R1008H;Q1011S)
# In short: as §1
# PUM1 PUF domain R5-GRT = PUM1 PUF domain R5-GRT (Homo sapiens, UniProt Q14671 828-1176, C1007G;Q1011T)
# In short: as §1
# PUM1 PUF domain R5-RGA = PUM1 PUF domain R5-RGA (Homo sapiens, UniProt Q14671 828-1176, C1007R;R1008G;Q1011A)
# In short: as §1
# PUM1 PUF domain R7-CFP = PUM1 PUF domain R7-CFP (Homo sapiens, UniProt Q14671 828-1176, S1079C;N1080F;E1083P)
# In short: as §1
# PUM1 PUF domain R8-KHV = PUM1 PUF domain R8-KHV (Homo sapiens, UniProt Q14671 828-1176, N1122K;Y1123H;Q1126V)
# In short: as §1
# PUM1 PUF domain R6-SWS = biological target: T1, PUM1 PUF domain R6-SWS (Homo sapiens, UniProt Q14671 828-1176, N1043S;Y1044W;Q1047S)
# T1 sequence: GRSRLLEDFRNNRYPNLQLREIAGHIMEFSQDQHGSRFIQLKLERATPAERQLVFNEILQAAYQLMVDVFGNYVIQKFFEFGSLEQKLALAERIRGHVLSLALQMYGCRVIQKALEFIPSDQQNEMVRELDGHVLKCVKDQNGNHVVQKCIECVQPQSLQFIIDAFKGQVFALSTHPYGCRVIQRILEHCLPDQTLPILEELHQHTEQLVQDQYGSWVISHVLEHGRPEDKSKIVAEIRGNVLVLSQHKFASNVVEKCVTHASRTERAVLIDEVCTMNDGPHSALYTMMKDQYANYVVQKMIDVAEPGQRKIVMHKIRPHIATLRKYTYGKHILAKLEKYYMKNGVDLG
# In short: as §1
# PUM1 PUF domain R6-VWH = biological target: T2, PUM1 PUF domain R6-VWH (Homo sapiens, UniProt Q14671 828-1176, N1043V;Y1044W;Q1047H)
# T2 sequence: T1 sequence with S216V, S220H
# In short: as §1
# PUM1 PUF domain R6-RYC = biological target: T3, PUM1 PUF domain R6-RYC (Homo sapiens, UniProt Q14671 828-1176, N1043R;Q1047C)
# T3 sequence: T1 sequence with S216R, W217Y, S220C
# In short: as §1
# PUM1 PUF domain R6-GWR = biological target: T4, PUM1 PUF domain R6-GWR (Homo sapiens, UniProt Q14671 828-1176, N1043G;Y1044W;Q1047R)
# T4 sequence: T1 sequence with S216G, S220R
# In short: as §1
# PUM1 PUF domain R4-EYG = PUM1 PUF domain R4-EYG (Homo sapiens, UniProt Q14671 828-1176, N971E;H972Y;Q975G)
# In short: as §1
# PUM1 PUF domain R3-FCG = PUM1 PUF domain R3-FCG (Homo sapiens, UniProt Q14671 828-1176, C935F;R936C;Q939G)
# In short: as §1
# PUM1 PUF domain R3-PFF = PUM1 PUF domain R3-PFF (Homo sapiens, UniProt Q14671 828-1176, C935P;R936F;Q939F)
# In short: as §1
# PUM1 PUF domain R3-WCR = PUM1 PUF domain R3-WCR (Homo sapiens, UniProt Q14671 828-1176, C935W;R936C;Q939R)
# In short: as §1
# PUM1 PUF domain R1-EKK = PUM1 PUF domain R1-EKK (Homo sapiens, UniProt Q14671 828-1176, S863E;R864K;Q867K)
# In short: as §1
# PUM1 PUF domain R4-PYD = PUM1 PUF domain R4-PYD (Homo sapiens, UniProt Q14671 828-1176, N971P;H972Y;Q975D)
# In short: as §1
# PUM1 PUF domain R3-YWW = PUM1 PUF domain R3-YWW (Homo sapiens, UniProt Q14671 828-1176, C935Y;R936W;Q939W)
# In short: as §1
# PUM1 PUF domain R3-DRE = PUM1 PUF domain R3-DRE (Homo sapiens, UniProt Q14671 828-1176, C935D;Q939E)
# In short: as §1
# PUM1 PUF domain R5-QKR = PUM1 PUF domain R5-QKR (Homo sapiens, UniProt Q14671 828-1176, C1007Q;R1008K;Q1011R)
# In short: as §1
sequence,measurement,setting,value
GGCUAGAACUAGUGGAUCCCCCGGCGCCCGGCGGCUCGAGCCCGGGUAAGUUUAAAUAGUCUGCAUGCCGCCGGGCGCCAUGCCUGCAGGUCGACUCUAGAAAACAUG,binding signal,PUM1 PUF domain R7-RTQ,4.75 log2 enrichment (interaction score)
same,binding signal,PUM1 PUF domain R7-ISK,2 log2 enrichment (interaction score)
GGCUAGAACUAGUGGAUCCCCCGGCGCCCGGCGGCUCGAGCCCGGGUAAGUGUUAAUAGUCUGCAUGCCGCCGGGCGCCAUGCCUGCAGGUCGACUCUAGAAAACAUG,binding signal,PUM1 PUF domain R5-LHS,5.04 log2 enrichment (interaction score)
same,binding signal,PUM1 PUF domain R5-GRT,3.02 log2 enrichment (interaction score)
same,binding signal,PUM1 PUF domain R5-RGA,1.01 log2 enrichment (interaction score)
GGCUAGAACUAGUGGAUCCCCCGGCGCCCGGCGGCUCGAGCCCGGGUAAGUAUAAAUAGUCUGCAUGCCGCCGGGCGCCAUGCCUGCAGGUCGACUCUAGAAAACAUG,binding signal,PUM1 PUF domain R7-CFP,2.42 log2 enrichment (interaction score)
GGCUAGAACUAGUGGAUCCCCCGGCGCCCGGCGGCUCGAGCCCGGGUAAGCGUAAAUAGUCUGCAUGCCGCCGGGCGCCAUGCCUGCAGGUCGACUCUAGAAAACAUG,binding signal,PUM1 PUF domain R8-KHV,2.09 log2 enrichment (interaction score)
GGCUAGAACUAGUGGAUCCCCCGGCGCCCGGCGGCUCGAGCCCGGGUAAGUGAAAAUAGUCUGCAUGCCGCCGGGCGCCAUGCCUGCAGGUCGACUCUAGAAAACAUG,binding signal,PUM1 PUF domain R6-SWS,3.49 log2 enrichment (interaction score)
same,binding signal,PUM1 PUF domain R6-VWH,7.07 log2 enrichment (interaction score)
GGCUAGAACUAGUGGAUCCCCCGGCGCCCGGCGGCUCGAGCCCGGGUAAGUGUGAAUAGUCUGCAUGCCGCCGGGCGCCAUGCCUGCAGGUCGACUCUAGAAAACAUG,binding signal,PUM1 PUF domain R5-GRT,2.87 log2 enrichment (interaction score)
GGCUAGAACUAGUGGAUCCCCCGGCGCCCGGCGGCUCGAGCCCGGGUAAGUGUAAAUAGUCUGCAUGCCGCCGGGCGCCAUGCCUGCAGGUCGACUCUAGAAAACAUG,binding signal,PUM1 PUF domain R6-RYC,4.42 log2 enrichment (interaction score)
same,binding signal,PUM1 PUF domain R6-SWS,4.04 log2 enrichment (interaction score)
same,binding signal,PUM1 PUF domain R5-GRT,2.94 log2 enrichment (interaction score)
same,binding signal,PUM1 PUF domain R6-GWR,6.56 log2 enrichment (interaction score)
same,binding signal,PUM1 PUF domain R4-EYG,3.15 log2 enrichment (interaction score)
same,binding signal,PUM1 PUF domain R3-FCG,0.82 log2 enrichment (interaction score)
same,binding signal,PUM1 PUF domain R3-PFF,1.1 log2 enrichment (interaction score)
GGCUAGAACUAGUGGAUCCCCCGGCGCCCGGCGGCUCGAGCCCGGGUAAGUGCAAAUAGUCUGCAUGCCGCCGGGCGCCAUGCCUGCAGGUCGACUCUAGAAAACAUG,binding signal,PUM1 PUF domain R6-GWR,3.5 log2 enrichment (interaction score)
GGCUAGAACUAGUGGAUCCCCCGGCGCCCGGCGGCUCGAGCCCGGGUAAGUGUAAUUAGUCUGCAUGCCGCCGGGCGCCAUGCCUGCAGGUCGACUCUAGAAAACAUG,binding signal,PUM1 PUF domain R3-PFF,3.19 log2 enrichment (interaction score)
same,binding signal,PUM1 PUF domain R3-WCR,1.63 log2 enrichment (interaction score)
GGCUAGAACUAGUGGAUCCCCCGGCGCCCGGCGGCUCGAGCCCGGGUAAGUGUAAAUUGUCUGCAUGCCGCCGGGCGCCAUGCCUGCAGGUCGACUCUAGAAAACAUG,binding signal,PUM1 PUF domain R1-EKK,2.94 log2 enrichment (interaction score)
GGCUAGAACUAGUGGAUCCCCCGGCGCCCGGCGGCUCGAGCCCGGGUAAGUGUAUAUAGUCUGCAUGCCGCCGGGCGCCAUGCCUGCAGGUCGACUCUAGAAAACAUG,binding signal,PUM1 PUF domain R4-PYD,5.78 log2 enrichment (interaction score)
same,binding signal,PUM1 PUF domain R4-EYG,1.12 log2 enrichment (interaction score)
GGCUAGAACUAGUGGAUCCCCCGGCGCCCGGCGGCUCGAGCCCGGGUAAGUGUACAUAGUCUGCAUGCCGCCGGGCGCCAUGCCUGCAGGUCGACUCUAGAAAACAUG,binding signal,PUM1 PUF domain R4-EYG,0.47 log2 enrichment (interaction score)
GGCUAGAACUAGUGGAUCCCCCGGCGCCCGGCGGCUCGAGCCCGGGUAAGUGUAAGUAGUCUGCAUGCCGCCGGGCGCCAUGCCUGCAGGUCGACUCUAGAAAACAUG,binding signal,PUM1 PUF domain R3-YWW,4.57 log2 enrichment (interaction score)
same,binding signal,PUM1 PUF domain R3-FCG,5.32 log2 enrichment (interaction score)
same,binding signal,PUM1 PUF domain R3-DRE,5.66 log2 enrichment (interaction score)
same,binding signal,PUM1 PUF domain R3-WCR,4.82 log2 enrichment (interaction score)
GGCUAGAACUAGUGGAUCCCCCGGCGCCCGGCGGCUCGAGCCCGGGUAAGGGUAAAUAGUCUGCAUGCCGCCGGGCGCCAUGCCUGCAGGUCGACUCUAGAAAACAUG,binding signal,PUM1 PUF domain R8-KHV,2.26 log2 enrichment (interaction score)
GGCUAGAACUAGUGGAUCCCCCGGCGCCCGGCGGCUCGAGCCCGGGUAAGUGUCAAUAGUCUGCAUGCCGCCGGGCGCCAUGCCUGCAGGUCGACUCUAGAAAACAUG,binding signal,PUM1 PUF domain R5-LHS,2.24 log2 enrichment (interaction score)
same,binding signal,PUM1 PUF domain R5-GRT,0.6 log2 enrichment (interaction score)
same,binding signal,PUM1 PUF domain R5-RGA,2.27 log2 enrichment (interaction score)
same,binding signal,PUM1 PUF domain R5-QKR,5.65 log2 enrichment (interaction score)
